Measurements taken from PubChem BioAssay (EPA / NIEHS).
Records with an inconclusive call do not appear. Active and inactive are the calls of the source. Rule for the calls: active = hit-call score of the fitted dose curve at least 0.9, where 1 is the maximum; inconclusive = response in the unintended direction; inactive = score below 0.9.

Test: ACEA_AR_antagonist_AUC_viability: ACEA Biosciences xCELLigence Real-Time Cell Analysis on Androgen Receptor Antagonism for Viability (AID 2283776);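 note: 22Rv1 human prostate cancer cells growing on impedance electrode plates; area under impedance growth curve at 80 h after dosing as viability; hits lower the growth signal relative to DMSO meaning cytotoxicity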
In short: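 22Rv1 prostate cells, continuous dosing up to 100 uM final (0.5% DMSO max), duplicate plates. Growth measured by impedance; AUC at 80 h, loss of signal vs DMSO.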
For CC(C)(C)N(NC(=O)c1ccc(Cl)cc1)C(=O)c1ccccc1, the outcome was “inactive”.
For O=C(O)C1C(C(=O)O)C2(Cl)C(Cl)=C(Cl)C1(Cl)C2(Cl)Cl (centres undefined), the outcome was “inactive”.
For CCCCC(CC)COC(=O)c1c(Br)c(Br)c(Br)c(Br)c1C(=O)OCC(CC)CCCC (centres undefined), the outcome was “inactive”.
With COCCOCCO the outcome was “inactive”.
For CCCCN(CC)C(=O)SCCC, the outcome was “inactive”.
For CC(Cl)(Cl)C(=O)O, the outcome was “inactive”.
For c1cc2c3c(cccc3c1)CC2, the outcome was “inactive”.
In the case of CCNc1nc(Cl)nc(NC(C)(C)C)n1, the outcome was “inactive”.
For CCC(C)(C)c1ccc(O)cc1, the AC50 was 71.7 µM (active).
In the case of [N-]=[N+]=[N-], the AC50 was 50 µM (active).
With CCC1(c2ccccc2)C(=O)N=C(O)NC1=O (centres undefined) the outcome was “inactive”.
In the case of Nc1ccc2ccccc2c1, the outcome was “inactive”.
For CCCCC(CC)COP(=O)(Oc1ccccc1)Oc1ccccc1 (centres undefined), the AC50 was 16.6 µM (active).
For CO/N=C(/C(=O)OC)c1ccccc1COc1ccccc1C, the outcome was “inactive”.
For CCOC(=O)c1ccccc1C(=O)OCC, the outcome was “inactive”.
In the case of c1nc[nH]n1, the outcome was “inactive”.
For CCN(CC)c1ccccc1, the outcome was “inactive”.
For Cc1ccc(N)cc1N, the outcome was “inactive”.
For CN(C)C(=O)Cl, the outcome was “inactive”.
With COC(N)=O the outcome was “inactive”.
For CC1(C)CN=C(NN=C(/C=C/c2ccc(C(F)(F)F)cc2)/C=C/c2ccc(C(F)(F)F)cc2)NC1, the AC50 was 11.1 µM (active).
For O=S1(=O)OCC2C(CO1)C1(Cl)C(Cl)=C(Cl)C2(Cl)C1(Cl)Cl (centres undefined), the outcome was “inactive”.
In the case of FC(F)(F)c1ccc(Cl)cc1, the outcome was “inactive”.

Test: ACEA_ER_AUC_viability: ACEA Biosciences xCELLigence Real-Time Cell Analysis on Estrogen Receptor Agonism for Viability (AID 2283782);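 note: hit means loss of impedance signal meaning reduced cell growth or viability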
In short: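 Read-out: real-time electrical impedance (RT-CES) area under curve, loss of signal taken as reduced viability, normalized to DMSO baseline. T-47D cells, charcoal-stripped serum medium, compounds up to 100 uM final, continuous exposure, 80 h.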
With O=C(O)C(F)(F)OC(F)(F)C(F)(F)OC(F)(F)F the outcome was “inactive”.
In the case of C=CC(=O)OCC(CC)(COC(=O)C=C)COC(=O)C=C, the AC50 was 10.1 µM (active).
With C=C(C)C(=O)OCC1CO1 (centres undefined) the outcome was “inactive”.
For COCCOCCO, the outcome was “inactive”.
With N#Cc1c(-c2ccc(Cl)cc2)[nH]c(C(F)(F)F)c1Br the AC50 was 6.72 µM (active).
In the case of Oc1ccc(I)cc1, the AC50 was 73.7 µM (active).
With CCC(C)(C)c1ccc(O)cc1 the AC50 was 88.4 µM (active).
With CC(C)(C)OOC(C)(C)C the outcome was “inactive”.
In the case of CCOP(=O)(O)C(N)=O, the outcome was “inactive”.
With CCCCC(CC)COP(=O)(Oc1ccccc1)Oc1ccccc1 (centres undefined) the AC50 was 85.5 µM (active).
For CCOC(=O)c1ccccc1C(=O)OCC, the outcome was “inactive”.
In the case of COP(N)(=S)OC, the AC50 was 32.4 µM (active).
In the case of COC(N)=O, the outcome was “inactive”.
With CC1(C)CN=C(NN=C(/C=C/c2ccc(C(F)(F)F)cc2)/C=C/c2ccc(C(F)(F)F)cc2)NC1 the AC50 was 2.02 µM (active).
For O=C(CBr)OCc1ccccc1, the outcome was “inactive”.
With O=S1(=O)OCC2C(CO1)C1(Cl)C(Cl)=C(Cl)C2(Cl)C1(Cl)Cl (centres undefined) the AC50 was 83 µM (active).
